# Results as given in ChEMBL document CHEMBL4513216, “Probing the Open Global Health Chemical Diversity Library for Multistage-Active Starting Points for Next-Generation Antimalarials” (ACS Infect Dis, 2020).
# Hit rate of the full screen: of about 69,000 compounds, about 8,600 (12%) showed an effect of 50% or more. Only a selection was taken, and strong results are over-represented in it overall.
# Test system: Plasmodium berghei
# Experiment: Screen against P. berghei liver stage (PbLuc), transformed with Luciferase, at 10uM
# Format: functional, HepG2
# Conditions: tested at 10 uM
row,Structure (SMILES),INHIBITION [%]
1,Cn1nc(C2CN(C(=O)c3ccncc3)C2)c2nccnc21,22
2,CC(C)Nc1nc2c(cc1C(=O)NCC1CC1)CCN(C)CC2,34.1
3,CC(=O)c1ccc(-n2c(C)cn(CCC#N)c2=O)cc1,5.36
4,CC(C)(C)c1cc(=O)n2c(n1)SCC(C(=O)NCc1cccs1)C2 (centres undefined),28
5,COCCN1CCOCC12CCN(C(=O)Cc1cccs1)CC2,24.9
6,CNc1cc(C(=O)N(C)Cc2cc(-c3cccs3)n[nH]2)ccn1,47.6
7,c1cncc(-n2cnnc2CCCN2CCOCC2)c1,3.69
8,CCN(CC)CC(=O)N(C)C(c1cccc(F)c1)c1ccccn1 (centres undefined),-4.16
9,CC(=O)N(C)c1nc(Cn2nnnc2C(C)(C)C)cs1,24.2
10,O=C(NC[C@H]1OC[C@@H](NC2CCC2)[C@@H]1O)Nc1ccccc1,41.9
11,O=S1(=O)NC2(CCCN(CCc3ccccc3)C2)COc2ccccc21 (centres undefined),24.2
12,CC(C)N(CC(N)=O)C(=O)c1cc(F)ccc1N1CCN(C)CC1,1.74
13,Cc1nccn1CC1CCN(C(=O)c2ccccc2)CC1,67.4
14,CCS(=O)(=O)c1ccccc1N1CCC(NC(=O)c2ccc[nH]2)CC1,18.4
15,Cc1ccoc1C(=O)N1CC[C@@]2(C[C@H](NS(C)(=O)=O)CCO2)C1,18.5
16,CC(C)N(C)CCNC(=O)N1CCN(Cc2ccon2)CC1,-0.514
17,CCOCC(=O)N1CCC(Cc2nnc(SC)n2C)CC1,48
18,CCOC(=O)CSc1nnc([C@@H](N)C(C)CC)o1 (some centres undefined),-30.6
19,O=C(C1CCCOC1)N1CCCc2ccccc21 (centres undefined),-21
20,O=C(N1CCCC1)N1C[C@H]2CCC[C@@]2(COCc2ccccn2)C1,63.8
21,Cc1noc(CN2CC=C(c3c[nH]c4ncccc34)CC2)n1,74.7
22,Cc1nn(C)c2c(=O)n(Cc3ccc(F)cc3)nnc12,-10.77
23,CCc1ncncc1C(=O)NCCNS(=O)(=O)c1ccc(C)cc1,-70.7
24,COc1cc(CSc2nnc(C)n2CC(N)=O)ccc1SC,-9.93
25,CN1CCOC(CNC(=O)C2(c3ccccc3)CCC2)C1 (centres undefined),57.4

row,Structure (SMILES),INHIBITION [%]
1,CN(CC(N)=O)Cc1csc(-c2ccc(F)cc2)n1,-0.991
2,CC(NC(=O)CSCC#N)c1ccc(Cl)cc1 (centres undefined),34.7
3,CC(C)(C)CC(=O)N1C[C@H]2CCN[C@H]2C1,46.4
4,CC(c1ccc2c(c1)OCCO2)N(C)C(=O)c1ccnnc1 (centres undefined),-4.21
5,Cn1cc(C2COC3(CCN(C(=O)c4cnccn4)CC3)C2)cn1 (centres undefined),39.2
6,O=C(CC1CCCC1)N1CCC(c2cc3ncccc3c(O)n2)CC1,-2.11
7,COc1cc(CCC(=O)N2CCC(c3cc4ncccc4[nH]3)CC2)on1,-26.4
8,Cc1ccc(CN2CCc3nc(C(C)C)nc(O)c3CC2)s1,2.55
9,CCN(CC1CN(Cc2c(C)noc2C)CCO1)c1cccnn1 (centres undefined),44.9
10,Cc1csc(N2CCN(Cc3nccn3C)CC2C)n1 (centres undefined),30
11,COCCOc1ccccc1CNCC1COC2(CCCC2)O1 (centres undefined),81.5
12,Cc1cc(CCC(N)=O)cc(C2CCCN2Cc2ccnn2C)n1 (centres undefined),-2.11
13,CC(C)S(=O)(=O)N1CCC(Cc2cccc(C(=O)O)c2)C1 (centres undefined),1.37
14,c1cnc(N2C[C@H]3CC[C@@H](C2)N(Cc2ccsc2)C3)nc1,15.7
15,c1csc(-c2nc(CN3CCOC(Cn4cncn4)C3)cs2)c1 (centres undefined),40.9
16,CS(=O)(=O)N1CCCC1CS(=O)(=O)c1ccccc1 (centres undefined),66.9
17,c1cc(-c2nccn2CCc2nc3c(s2)CCC3)ccn1,11.6
18,CCc1nnc(CN(CC)C(=O)C2CC(=O)N(CC)C2)o1 (centres undefined),39.1
19,O=C1NCCCCC1Sc1ccccc1F (centres undefined),13.6
20,CC(=O)N1CCCCCC1C1CCN(Cc2nc(C3CC3)no2)CC1 (centres undefined),55.4
21,CS(=O)(=O)N1C[C@H]2CCCN(Cc3cccs3)[C@H]2C1,24.6
22,CC(C#N)CSc1ccccc1NCC(=O)Nc1ccc(F)cc1 (centres undefined),11.1
23,CN(C)c1cc(C(=O)N2CCCCC2)ccn1,2.7
24,COc1ccc(CNCc2ccc(N3CCCCC3)nc2)cc1OC,52.7
